# Test results published in PubChem BioAssay (NCATS).
# Results filed as inconclusive are left out. A number with no mark means an inactive call. Active and inactive are the calls of the source. Unless noted, calls follow the shape of the dose curve; as a rule, active = well fitted cell-killing curve with a large enough effect; inconclusive = small, poorly fitted or top-dose-only effect; inactive = flat fitted curve, though single readings scatter.
# Biological target: Mitogen-activated protein kinase 10 (Mus musculus) (UniProt Q61831)
# Assay: JNK3 AlphaScreen Assay (AID 530; active = well fitted curve in either direction with a large enough effect, not every such curve was filed as active;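 also: kinase came from lysate of stimulated human HepG2 cells; signal reports phosphorylation of biotinylated GST-cJun 1-79 at Ser73 with 10 µM ATP; % is scaled to controls: 0 for no effect and ±100 for the full control effect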)
# Conditions: JNK3 lysate, c-Jun phosphorylation; series mostly up to 11.4 µM; activity change, negative = inhibition: at the top concentration
# Outline: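 qHTS titrations with 15 min compound pre-incubation before adding ATP (10 uM final). Read-out: AlphaScreen of Ser73-phosphorylated biotin-GST-cJun using HepG2 lysate JNK3 activated by IL-1β and TNFα.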
row,SMILES,"activity change, negative = inhibition"
1,Nc1cnn([C@@H]2O[C@H](CO)[C@@H](O)[C@H]2O)c(=O)n1,16.5% [at 57.1 µM]
2,Oc1c(Cl)cc(Cl)c(Cl)c1Cl,-2.65% [at 57.1 µM]
3,COc1ccc([N+](=O)[O-])cc1N,3.85% [at 57.1 µM]
4,OCC(CO)(CBr)CBr,21.4% [at 57.1 µM]
5,Oc1ccc2c(c1)OCO2,13.2% [at 57.1 µM]
6,CC(=O)OC1CC(C)OC(C)O1 (configuration not stated),-9.27% [at 57.1 µM]
7,C/C=C/C=C/C=O,11% [at 57.1 µM]
8,CC(=O)Nc1cccc(C)c1,7.12% [at 57.1 µM]
9,COc1ccc(C)cc1N,-12.5% [at 57.1 µM]
10,C[C@@H]1CC2(OC(O)[C@]3(C)O[C@H]23)O[C@H]2C[C@@]3(C)[C@@H]4CC[C@H]5C(C)(C)C(O[C@@H]6OC[C@@H](O)[C@H](O)[C@H]6O)CC[C@@]56C[C@@]46CC[C@]3(C)[C@@H]12 (some centres not stated),20.8% [at 57.1 µM]
11,COc1cc(-c2ccc(N=C=O)c(OC)c2)ccc1N=C=O,-18.4% [at 57.1 µM]
12,CCOC(=O)C1OC1c1ccccc1 (configuration not stated),12.7% [at 57.1 µM]
13,COc1ccc(C(=O)Nc2ccccc2)cc1[N+](=O)[O-],-4.39% [at 57.1 µM]

# Test system: not listed separately
# Assay: Cell Viability - N2a (AID 540);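 also: cells exposed to compound for 40 h at 37 °C; plate controls were DMSO alone for no effect and tamoxifen control for full effect; nearly all actives have a fitted effect of over 45% in size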
# Conditions: N2a mouse neuroblastoma cell viability; activity change, negative = cytotoxicity: at 92.2 µM (top of the series)
# Outline: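 Cytotoxicity was scored as loss of cellular ATP in N2a cells, a mouse neuroblastoma line. Compounds are applied in a qHTS concentration series for 40 hr at 37 °C.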
row,SMILES,"activity change, negative = cytotoxicity [%]"
1,CCCCCCc1ccc(-c2ccc(C#N)cc2)cc1,-10.7
2,Nc1cnn([C@@H]2O[C@H](CO)[C@@H](O)[C@H]2O)c(=O)n1,8.82
3,CCCCCCCCOc1ccc(C(=O)O)cc1,-7.43
4,CC(C)OCC1CO1 (configuration not stated),-7.39
5,C/C(Cl)=C/CCl,-6.1
6,CCCCNCC,-1.46
7,O=c1[nH]ncc2ccccc12,-2.98
8,c1ccc(COCc2ccccc2)cc1,-4.56
9,O=[N+]([O-])c1cccc(I)c1,-10.4
10,Nc1ccc2c(c1)C(=O)c1ccccc1C2=O,-27.2
11,c1ccc2c(c1)ccc1ccccc12,-13.8
12,Cc1ccc(C(=O)O)cc1[N+](=O)[O-],4.91
13,OCC(CO)(CBr)CBr,-2.21
14,Nc1cc(C(=O)O)c(O)c(S(=O)(=O)O)c1,-4.5
15,c1ccncc1,-3.08
16,CC(=O)OC1CC(C)OC(C)O1 (configuration not stated),7.5
17,O=C(OCc1ccccc1)c1ccccc1O,-11.2

row,SMILES,"activity change, negative = cytotoxicity [%]"
1,CCN(CC)c1ccc2c(C)cc(=O)oc2c1,-15.7
2,c1c[nH]cn1,-11.6
3,c1ccc(SCCSc2ccccc2)cc1,8.64
4,O=C(O)/C=C/c1ccc(/C=C/C(=O)O)cc1,-20.9
5,CCCCOC(=O)COc1ccc(Cl)cc1Cl,7.15
6,CC(=O)OC(C(=O)c1ccccc1)c1ccccc1 (configuration not stated),-7.31
7,CCCCCCN,-7.51
8,CC(=O)Nc1cccc(C)c1,-6.73
9,CCC(Cl)CC(Cl)C(Cl)C(Cl)C(Cl)C(C)Cl (configuration not stated),-24.5
10,COc1ccc(C)cc1N,-14.1
11,C[C@@H]1CC2(OC(O)[C@]3(C)O[C@H]23)O[C@H]2C[C@@]3(C)[C@@H]4CC[C@H]5C(C)(C)C(O[C@@H]6OC[C@@H](O)[C@H](O)[C@H]6O)CC[C@@]56C[C@@]46CC[C@]3(C)[C@@H]12 (some centres not stated),-12.9
12,O=[N+]([O-])c1ccccc1Nc1ccccc1,-9.33
13,C=CC1CO1 (configuration not stated),2.77
14,COc1cc(-c2ccc(N=C=O)c(OC)c2)ccc1N=C=O,4.66
15,CCOC(=O)C1OC1c1ccccc1 (configuration not stated),0.144
16,COc1ccc(C(=O)Nc2ccccc2)cc1[N+](=O)[O-],-4

# Test system: not listed separately
# Assay: Cell Viability - NIH 3T3 (AID 541);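 also: cells exposed to compound for 40 hours; plate controls were DMSO alone for no effect and tamoxifen positive control for full effect; nearly all actives have a fitted effect of over 25% in size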
# Conditions: NIH 3T3 cell viability, qHTS; activity change, negative = cytotoxicity: at 92.2 µM (top of the series)
# Outline: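 Cells seeded at 1000/well, rested 5 hr at 37 °C, then dosed and incubated 40 hr at 37 °C. CellTiter-Glo added, 20 min room temperature, luminescence read. AC50 by Hill fit.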
row,SMILES,"activity change, negative = cytotoxicity"
1,CCCCCCc1ccc(-c2ccc(C#N)cc2)cc1,-12.5%
2,Nc1cnn([C@@H]2O[C@H](CO)[C@@H](O)[C@H]2O)c(=O)n1,4.75%
3,CCCCCCCCOc1ccc(C(=O)O)cc1,-11.5%
4,Oc1c(Cl)cc(Cl)c(Cl)c1Cl,-2.17%
5,CC(C)OCC1CO1 (configuration not stated),-16.9%
6,C/C(Cl)=C/CCl,-23.5%
7,CCCCNCC,-8.38%
8,O=c1[nH]ncc2ccccc12,-142% (active)
9,c1ccc(COCc2ccccc2)cc1,-5.87%
10,O=[N+]([O-])c1cccc(I)c1,-7.89%
11,c1ccc2c(c1)ccc1ccccc12,-132% (active)
12,Cc1ccc(C(=O)O)cc1[N+](=O)[O-],-13.4%
13,COc1ccc([N+](=O)[O-])cc1N,-29.6%
14,Nc1cc(C(=O)O)c(O)c(S(=O)(=O)O)c1,-24.6%
15,c1ccncc1,-13.1%
16,O=C(OCc1ccccc1)c1ccccc1O,-9.56%
17,C/C=C/C=C/C=O,-142% (active)
18,c1c[nH]cn1,-10%
19,c1ccc(SCCSc2ccccc2)cc1,-5.55%
20,CCCCOC(=O)COc1ccc(Cl)cc1Cl,1.3%
21,CCCCCCN,-9.38%
22,CC(=O)Nc1cccc(C)c1,-12.7%
23,CCC(Cl)CC(Cl)C(Cl)C(Cl)C(Cl)C(C)Cl (configuration not stated),-16.5%
24,CCc1ccc(C(c2ccc(CC)cc2)C(Cl)Cl)cc1,-11.4%
25,O=[N+]([O-])c1ccccc1Nc1ccccc1,-20.1%
26,C=CC1CO1 (configuration not stated),-8.56%
